Data published in PubChem BioAssay (Tox21).
Results filed as inconclusive are left out. Active and inactive are the calls of the source. Calls follow the shape of the dose curve; as a rule, active = well fitted curve in the direction sought with a large enough effect in the repeat runs; inconclusive = weak or mixed curves; inactive = no such curve, though single readings can be large; an effect the other way counts as inactive or inconclusive.

Columns and labels:
[1] = molecular target: Cytochrome P450 2D6 (Homo sapiens) (UniProt P10635); experiment: Cytochrome P450 Family 2 Subfamily D Member 6 (CYP2D6) small molecule antagonists: luciferase reporter qHTS assay (AID 1671196); also: nearly all actives have a fitted effect of over 50% in size
Chain of Cytochrome P450 2D6 (Homo sapiens) (P10635 whole entry, looked up): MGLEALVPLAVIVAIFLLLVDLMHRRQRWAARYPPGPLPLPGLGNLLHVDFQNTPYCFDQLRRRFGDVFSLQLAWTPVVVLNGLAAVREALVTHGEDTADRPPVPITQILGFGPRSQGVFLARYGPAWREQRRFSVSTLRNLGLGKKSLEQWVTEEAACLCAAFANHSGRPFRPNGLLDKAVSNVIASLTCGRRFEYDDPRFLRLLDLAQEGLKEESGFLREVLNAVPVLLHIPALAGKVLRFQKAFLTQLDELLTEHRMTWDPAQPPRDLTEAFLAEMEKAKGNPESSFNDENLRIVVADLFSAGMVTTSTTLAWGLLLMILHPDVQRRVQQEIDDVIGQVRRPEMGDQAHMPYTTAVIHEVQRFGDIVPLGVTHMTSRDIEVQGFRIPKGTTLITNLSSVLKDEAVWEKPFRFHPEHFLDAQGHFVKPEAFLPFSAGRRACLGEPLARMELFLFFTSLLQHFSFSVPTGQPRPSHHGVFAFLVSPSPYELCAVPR
Method in brief: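 Room-temperature luminescent CYP2D6 activity assay: compound preincubated 10 min with enzyme–substrate mix, NADPH-initiated reaction 1 h, detection reagent 20 min before reading.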

[2] = molecular target: Cytochrome P450 2C19 (Homo sapiens) (UniProt P33261); experiment: Cytochrome P450 Family 2 Subfamily C Member 19 (CYP2C19) small molecule antagonists: luciferase reporter qHTS assay (AID 1671197); also: nearly all actives have a fitted effect of over 65% in size
Chain of Cytochrome P450 2C19 (Homo sapiens) (P33261 whole entry, looked up): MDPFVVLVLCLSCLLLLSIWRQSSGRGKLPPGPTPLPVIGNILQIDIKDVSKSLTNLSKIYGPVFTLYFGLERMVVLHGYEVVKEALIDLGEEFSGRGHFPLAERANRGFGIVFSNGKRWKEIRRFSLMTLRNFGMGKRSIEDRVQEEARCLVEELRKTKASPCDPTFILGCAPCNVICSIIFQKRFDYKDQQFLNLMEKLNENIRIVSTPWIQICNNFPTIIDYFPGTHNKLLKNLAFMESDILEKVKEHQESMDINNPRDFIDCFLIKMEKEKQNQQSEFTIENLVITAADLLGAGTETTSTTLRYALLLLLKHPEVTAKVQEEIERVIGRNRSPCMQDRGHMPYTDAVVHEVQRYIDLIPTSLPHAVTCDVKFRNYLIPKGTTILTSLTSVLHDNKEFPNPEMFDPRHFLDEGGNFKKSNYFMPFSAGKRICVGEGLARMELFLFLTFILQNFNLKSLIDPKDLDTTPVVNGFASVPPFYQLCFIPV
Method in brief: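 CYP2C19 P450-Glo, 1536-well qHTS. Cpd + enzyme/proluciferin substrate 10 min RT; + NADPH regen, 37C 1 h; stop with luciferin detection reagent, 20 min RT, luminescence (RLU). Pos ctrl ketoconazole.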

[3] = molecular target: Cytochrome P450 2C9 (Homo sapiens) (UniProt P11712); experiment: Cytochrome P450 Family 2 Subfamily C Member 9 (CYP2C9) small molecule antagonists: luciferase reporter qHTS assay (AID 1671198); also: nearly all actives have a fitted effect of over 50% in size
Chain of Cytochrome P450 2C9 (Homo sapiens) (P11712 whole entry, looked up): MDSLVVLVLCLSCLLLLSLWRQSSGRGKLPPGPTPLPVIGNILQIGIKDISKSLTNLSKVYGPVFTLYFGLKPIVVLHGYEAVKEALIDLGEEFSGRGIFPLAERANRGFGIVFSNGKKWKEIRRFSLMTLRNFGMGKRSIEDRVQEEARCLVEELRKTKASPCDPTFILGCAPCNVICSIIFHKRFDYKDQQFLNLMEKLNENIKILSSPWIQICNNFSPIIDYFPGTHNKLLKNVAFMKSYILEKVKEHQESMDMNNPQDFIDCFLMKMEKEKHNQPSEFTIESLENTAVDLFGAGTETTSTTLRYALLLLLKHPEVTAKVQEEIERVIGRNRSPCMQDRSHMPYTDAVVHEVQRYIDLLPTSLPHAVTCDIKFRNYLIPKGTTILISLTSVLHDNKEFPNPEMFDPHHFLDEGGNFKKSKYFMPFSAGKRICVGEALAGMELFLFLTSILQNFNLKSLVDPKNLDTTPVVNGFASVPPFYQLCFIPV
Method in brief: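 Enzyme-substrate mix preincubated with compound 10 min at room temperature; reaction started with NADPH regeneration solution, 1 h 37C. Luminescent luciferin product read after 20 min detection reagent.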

[4] = molecular target: Cytochrome P450 1A2 (Homo sapiens) (UniProt P05177); experiment: Cytochrome P450 Family 1 Subfamily A Member 2 (CYP1A2) small molecule antagonists: luciferase reporter qHTS assay (AID 1671199); also: nearly all actives have a fitted effect of over 50% in size
Chain of Cytochrome P450 1A2 (Homo sapiens) (P05177 whole entry, looked up): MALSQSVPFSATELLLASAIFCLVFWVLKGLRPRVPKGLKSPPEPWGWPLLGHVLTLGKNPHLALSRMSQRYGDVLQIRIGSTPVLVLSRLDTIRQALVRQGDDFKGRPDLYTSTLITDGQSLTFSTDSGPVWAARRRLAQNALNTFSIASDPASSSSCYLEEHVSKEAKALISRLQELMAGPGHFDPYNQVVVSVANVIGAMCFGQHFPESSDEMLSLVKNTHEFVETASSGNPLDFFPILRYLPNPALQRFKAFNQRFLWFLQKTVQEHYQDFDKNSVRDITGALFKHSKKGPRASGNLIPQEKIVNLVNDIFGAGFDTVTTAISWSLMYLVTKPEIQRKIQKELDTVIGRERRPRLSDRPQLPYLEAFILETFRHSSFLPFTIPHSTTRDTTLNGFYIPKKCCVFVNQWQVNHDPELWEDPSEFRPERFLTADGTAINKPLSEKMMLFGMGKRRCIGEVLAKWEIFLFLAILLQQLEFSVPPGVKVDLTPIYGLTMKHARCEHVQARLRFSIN
Method in brief: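 Room-temperature CYP1A2 reaction with proluciferin substrate: compounds added from DMSO, 10 min preincubation, NADPH regeneration for 1 h. Luciferin detection reagent then added; luminescence recorded as RLU.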

[5] = molecular target: Cytochrome P450 3A4 (Homo sapiens) (UniProt P08684); experiment: Cytochrome P450 Family 3 Subfamily A Member 4 (CYP3A4) small molecule antagonists: luciferase reporter qHTS assay (AID 1671201); also: nearly all actives have a fitted effect of over 50% in size
Chain of Cytochrome P450 3A4 (Homo sapiens) (P08684 whole entry, looked up): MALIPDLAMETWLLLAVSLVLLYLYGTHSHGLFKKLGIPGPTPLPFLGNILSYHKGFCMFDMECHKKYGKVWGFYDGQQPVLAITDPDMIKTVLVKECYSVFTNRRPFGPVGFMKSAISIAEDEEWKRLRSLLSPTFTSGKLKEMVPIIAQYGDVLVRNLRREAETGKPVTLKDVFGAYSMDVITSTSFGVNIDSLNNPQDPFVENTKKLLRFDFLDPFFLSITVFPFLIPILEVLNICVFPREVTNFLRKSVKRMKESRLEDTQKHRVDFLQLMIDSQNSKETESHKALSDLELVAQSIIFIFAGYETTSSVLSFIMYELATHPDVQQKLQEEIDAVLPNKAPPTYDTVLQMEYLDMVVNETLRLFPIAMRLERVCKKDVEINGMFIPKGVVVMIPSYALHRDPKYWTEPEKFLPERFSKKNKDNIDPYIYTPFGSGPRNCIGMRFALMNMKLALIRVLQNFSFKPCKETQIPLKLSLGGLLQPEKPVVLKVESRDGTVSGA
Method in brief: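 P450-Glo CYP3A4 system with proluciferin substrate; compounds preincubated 10 min RT with enzyme-substrate mix, then NADPH regeneration added for 1 h RT. Detection reagent 20 min, luminescence read as relative luminescence units.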

[6] = molecular target: Voltage-gated inwardly rectifying potassium channel KCNH2 (Homo sapiens) (UniProt Q12809); experiment: Human Ether-a-go-go-Related Gene (hERG) channel small molecule antagonists: fluorescence cell-based qHTS assay (AID 1671200); also: nearly all actives have a fitted effect of over 50% in size
Chain of Voltage-gated inwardly rectifying potassium channel KCNH2 (Homo sapiens) (Q12809 whole entry, looked up): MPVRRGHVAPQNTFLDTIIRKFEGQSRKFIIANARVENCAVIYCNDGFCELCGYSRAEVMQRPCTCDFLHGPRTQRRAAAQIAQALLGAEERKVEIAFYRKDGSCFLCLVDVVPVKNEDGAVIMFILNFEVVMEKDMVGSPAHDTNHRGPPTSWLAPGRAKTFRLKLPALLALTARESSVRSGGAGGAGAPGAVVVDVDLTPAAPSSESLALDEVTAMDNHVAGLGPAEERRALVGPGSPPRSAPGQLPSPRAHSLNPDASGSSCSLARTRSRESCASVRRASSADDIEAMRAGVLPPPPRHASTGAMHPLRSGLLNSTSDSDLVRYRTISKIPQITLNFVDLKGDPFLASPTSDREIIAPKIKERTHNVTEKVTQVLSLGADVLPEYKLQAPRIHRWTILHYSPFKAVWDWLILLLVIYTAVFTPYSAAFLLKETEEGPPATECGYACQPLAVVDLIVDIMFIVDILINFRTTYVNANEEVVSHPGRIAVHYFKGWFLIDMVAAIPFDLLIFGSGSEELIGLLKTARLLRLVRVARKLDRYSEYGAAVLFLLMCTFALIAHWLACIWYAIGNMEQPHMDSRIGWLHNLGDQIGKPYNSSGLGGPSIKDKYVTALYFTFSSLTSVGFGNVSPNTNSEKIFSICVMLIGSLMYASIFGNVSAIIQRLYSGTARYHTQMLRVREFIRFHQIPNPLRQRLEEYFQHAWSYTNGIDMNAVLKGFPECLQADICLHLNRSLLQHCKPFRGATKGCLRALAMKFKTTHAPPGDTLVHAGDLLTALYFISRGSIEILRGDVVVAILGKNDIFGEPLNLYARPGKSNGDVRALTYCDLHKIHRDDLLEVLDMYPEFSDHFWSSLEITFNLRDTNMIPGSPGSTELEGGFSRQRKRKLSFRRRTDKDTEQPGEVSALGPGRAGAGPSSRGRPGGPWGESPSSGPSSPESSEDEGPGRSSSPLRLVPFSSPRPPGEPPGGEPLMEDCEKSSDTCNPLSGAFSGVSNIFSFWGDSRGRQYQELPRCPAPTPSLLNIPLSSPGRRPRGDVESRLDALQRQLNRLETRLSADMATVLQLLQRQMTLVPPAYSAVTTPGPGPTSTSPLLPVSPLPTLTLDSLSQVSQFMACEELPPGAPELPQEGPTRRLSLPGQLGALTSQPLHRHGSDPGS
Method in brief: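 U2OS cells expressing the channel were plated at 1000 cells/well, incubated overnight at 37 C, then loaded with FluxOR II thallium-sensitive dye for 1 h at room temperature in the dark, with a further 10 min at room temperature before stimulation.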

Measured: Potency
Potency is read from the fitted curve at half-maximal effect.

COc1cc(C(=O)N2CCOCC2)cc(OC)c1OC
not listed: [6]
inactive: all other assays above

Nc1ncnc2c1ncn2Cc1c(F)cccc1Cl
inactive: all assays above

NC(N)=NS(=O)(=O)c1ccc(N)cc1
inactive: all assays above

Nc1nc2c(ncn2CCC(CO)CO)c(=O)[nH]1
inactive: all assays above

CC(C)(O)Cc1ccccc1
inactive: all assays above

CNC(=O)c1c(I)c(NC(=O)CCCCC(=O)Nc2c(I)c(C(=O)O)c(I)c(C(=O)NC)c2I)c(I)c(C(=O)O)c1I
inactive: all assays above

CN(C)N=Nc1ccccc1
inactive: all assays above

CCC(=O)/C=C/c1ccc(OC)cc1
active: [2] 12.6 µM | [3] 39.9 µM | [4] 20 µM
inactive: [1] | [6] | [5]

Cc1c(F)cc2c(=O)c(C(=O)O)cn3c2c1CCC3C (centres undefined)
inactive: all assays above

COc1nc(C)nc(N)n1
inactive: all assays above

Fc1ccccc1-c1ccccc1
active: [4] 40.8 µM
inactive: all other assays above

CC12CCC(CC1=O)C2(C)C (centres undefined)
inactive: all assays above

CO[Si](OC)(OC)OC
active: [4] 31 µM
inactive: all other assays above

CC1=CC(=O)CCC1
inactive: all assays above

CCCOc1ccccc1-c1nc2n[nH]nc2c(=O)[nH]1
not listed: [4]
inactive: all other assays above

COC(=O)c1ccc(C(=O)OC)c(C(=O)OC)c1
active: [2] 39.9 µM | [4] 7.96 µM
inactive: [1] | [6] | [5]

CCO[Si](C)(OCC)OCC
active: [5] 28.3 µM
not listed: [4]
inactive: all other assays above

NC(=O)c1c(Cl)cccc1Cl
active: [1] 31.7 µM | [2] 20 µM | [5] 31.7 µM
inactive: [3] | [6]

NC(=O)Nc1nc2ccccc2[nH]1
inactive: [6] | [5]
active: [1] 31.5 µM | [2] 39.6 µM | [4] 39.6 µM

CC(C=O)Cc1ccc(C(C)C)cc1 (centres undefined)
inactive: [1] | [6] | [5]
active: [2] 50.2 µM

O=[N+]([O-])c1ccc(Oc2ccc([N+](=O)[O-])cc2)cc1
inactive: [1] | [4] | [5]
active: [2] 1.82 µM | [6] 39.8 µM

COc1cc(CCC(C)=O)ccc1O
not listed: [4]
inactive: all other assays above

N#CCc1ccccc1[N+](=O)[O-]
active: [1] 78.7 µM | [4] 31.3 µM
inactive: [2] | [6] | [5]

CCC(C)OC(=O)N1CCCCC1CCO (centres undefined)
active: [2] 35.6 µM | [3] 79.6 µM
inactive: [1] | [5]

CC(C)c1cccc(C(C)C)c1N
active: [4] 20 µM
not listed: [3]
inactive: all other assays above

CCCCCCCCCCCCCCCCCCOCC(O)CO (centres undefined)
not listed: [4]
inactive: all other assays above

CCCC(=O)O[C@]1(C(=O)CCl)[C@@H](C)C[C@H]2[C@@H]3CCC4=CC(=O)C=C[C@]4(C)[C@@]3(F)C(=O)C[C@@]21C
inactive: [4]
active: [1] 11 µM | [2] 7.76 µM

Nc1cc(N)cc(C(=O)O)c1
active: [1] 35.6 µM | [2] 79.6 µM
inactive: [4] | [6] | [5]

COc1ccc(COC=O)cc1
active: [4] 63.3 µM
not listed: [3]
inactive: all other assays above

C=C(C)C(=O)OCCC(C)OC(=O)C(=C)C (centres undefined)
active: [4] 31.7 µM
not listed: [3]
inactive: all other assays above

CCCCCCCCN(C)CCCCCCCC
active: [1] 64 µM | [6] 1.57 µM
inactive: [2] | [4] | [5]

CC1=CC(C)C(C=O)C(C)C1 (centres undefined)
not listed: [3]
inactive: all other assays above

CC1(C)OC(=O)Nc2ccc(Br)cc21
inactive: [1] | [6]
active: [2] 17.4 µM

C=C(C)[C@H]1CC=C(C)CC1
inactive: [2] | [3] | [5]
active: [1] 35.6 µM

CC(C)c1cccc(O)c1
not listed: [4]
inactive: all other assays above

CCCc1ccc(N)cc1
active: [2] 35.6 µM | [4] 35.6 µM
inactive: [1] | [6]

O=C(O)C(O)[C@H](O)[C@@H](O)[C@H](O)[C@H](O)CO (some centres undefined)
inactive: [6] | [5]
active: [1] 64 µM | [2] 40.4 µM | [4] 40.4 µM

CC1=CCC2C(C1)C2(C)C (centres undefined)
active: [2] 39.9 µM | [3] 63.3 µM | [5] 15.9 µM
inactive: [1] | [6]

C#CC(O)C(CC)CCCC (centres undefined)
inactive: [1] | [4] | [6]
active: [2] 71 µM

C=CCn1c(=O)n([C@@H]2O[C@H](CO)[C@@H](O)[C@H]2O)c2nc(N)[nH]c(=O)c21
not listed: [4]
inactive: all other assays above

CCCCCCOC(=O)c1ccccc1O
inactive: [1] | [2] | [3] | [5]

C1C2OC2C2C1C1CC2C2OC12 (centres undefined)
active: [2] 40.1 µM
inactive: [1] | [4] | [5]

CCCCCCCCC=O
inactive: [1] | [2] | [4] | [5]

CCCCN(CCO)CCO
not listed: [3]
inactive: all other assays above

CCCCc1ccc2cccc(S(=O)(=O)O)c2c1
active: [3] 37.3 µM
not listed: [4]
inactive: all other assays above

Nc1ccc2cc(S(=O)(=O)O)ccc2c1
inactive: [6] | [5]
active: [1] 39.9 µM | [2] 39.9 µM | [3] 50.2 µM

CC(C)=CCC/C(C)=C/C(=O)O
active: [2] 39.9 µM
inactive: [1] | [4] | [5]

O=[N+]([O-])c1ccc(CCO)cc1
inactive: [1] | [2] | [3] | [5]

O=C(O)CCNC(=O)c1ccc(N=Nc2ccc(O)c(C(=O)O)c2)cc1
not listed: [3]
inactive: all other assays above

CC(C)(O)C(=O)c1ccc(OCCO)cc1
active: [4] 35.6 µM
not listed: [3]
inactive: all other assays above

CC/C=C\CCCCO
not listed: [3]
inactive: all other assays above

OC/C=C/c1ccccc1
inactive: [5]
active: [1] 59 µM | [2] 74.3 µM | [3] 52.6 µM

C[C@H](O)C(=O)Nc1c(I)c(C(=O)NC(CO)CO)c(I)c(C(=O)NC(CO)CO)c1I
not listed: [2]
inactive: all other assays above

COC(=O)CCCCCCCCC(=O)OC
inactive: [1] | [6] | [5]
active: [4] 40.1 µM

CC(C)COC(=O)C(C)C
inactive: [1] | [6] | [5]
active: [2] 79.7 µM

CCN1CCCC(OC(=O)C(c2ccccc2)c2ccccc2)C1 (centres undefined)
inactive: [3] | [4]
active: [1] 1.38 µM | [6] 3.38 µM

COC[C@H](c1ccc(C(F)(F)F)cc1)N1CCN(C2(C)CCN(C(=O)c3c(C)ncnc3C)CC2)C[C@H]1C
active: [1] 34.7 µM
inactive: [3] | [4]

Nc1cc(C(Cl)=C(Cl)Cl)c(S(N)(=O)=O)cc1S(N)(=O)=O
inactive: [1] | [4]

CN(C)C(=O)Nc1ccccc1
inactive: [1] | [3] | [6] | [5]
